# Compounds with a hit are over-represented: about 11% of the library has one in this group of screens.
# L3MBTL1 block: inhibitors of human L3MBTL1; AlphaScreen L3MBTL1–H3K9me1 peptide binding; Potency, µM (doses to about 57.1 µM), for inactives: top-dose activity, negative = inhibition, hits mostly inhibitors; actives 0.66% (n = 230,000); AID 485360; also: % is scaled to controls: 0 for no effect and ±100 for the full control effect; nearly all actives have a fitted effect of over 60% in size
#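 First, the protein-peptide complex forms for 30 min at room temperature (L3MBTL1 50 nM, biotinylated H3K9me1 peptide 75 nM). Next, compounds are pin-transferred and incubated 30 min. Finally, AlphaScreen beads are added and read after 30 min.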
# JMJD2A Tudor: JMJD2A Tudor domain (human) inhibition; actives 4.4% (n = 390,000); AID 504339; O75164; AlphaScreen JMJD2A-Tudor / H3K4me3 peptide binding; Potency, µM (titrated, usually from 114 µM), for the others: at the top dose activity change, negative = inhibition, most hits filed as inhibitors; also: % is scaled to controls: 0 for no effect and ±100 for the full control effect; nearly all actives have a fitted effect of over 50% in size
# BAZ2B block: blocks human BAZ2B. AlphaScreen BAZ2B-H3K14Ac peptide displacement. Potency, µM (series often up to 114 µM), inactives show at the top dose activity change, negative = inhibition, usual class: inhibitors. actives 4.4% (n = 360,000). AID 504333; also: % is scaled to controls: 0 for no effect and ±100 for the full control effect; nearly all actives have a fitted effect of over 60% in size
#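 Compounds, titrated to a top concentration of 110 uM, were incubated 30 min at room temperature with preformed BAZ2B/acetyl-K14 H3 peptide complex (50 nM each). Proximity signal was measured by AlphaScreen after 20 min with beads.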
# HP1b binding inh: HP1-beta chromodomain-methylated histone interaction inhibition; Potency, µM (highest dose often 114 µM), inactives show at the top dose activity change, negative = inhibition, usual class: inhibitors; actives 0.56% (n = 390,000); AID 540317; AlphaScreen HP1-beta / biotin-H3K9me3 peptide binding; P83916; also: nearly all actives have a fitted effect of over 70% in size
#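 Compound inhibition of the preformed complex between 50 nM HP1-beta and 50 nM biotinylated H3K9me3 peptide was read by AlphaScreen. Buffer was PBS pH 7.4 with 0.01% Tween-20. Incubations ran 30 min at room temperature, with 10 ug/mL donor/acceptor beads.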
# G9a inh: inhibitors of human histone lysine methyltransferase G9a. Q96KQ7. AID 504332. Potency, µM (titrated, usually from 102 µM), inactives show top-dose activity, negative = inhibition, actives largely listed as inhibitors. G9a H3K9 monomethylation, AlphaScreen, 2 h. actives 8.8% (n = 350,000); also: % is scaled to controls: 0 for no effect and ±100 for the full control effect; nearly all actives have a fitted effect of over 75% in size
#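 Step 1: enzyme (final 20 nM) with compound, 15 min RT. Step 2: substrate peptide 500 nM and SAM 20 uM, 2 h RT. Step 3: anti-H3K9me1 antibody and AlphaScreen beads, 10 min, then plate read.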
# * = called active by the depositor; ? = inconclusive; · = no result given; [ ] = dose if it differs, or a comment. Calls follow the shape of the dose curve; as a rule, active = well fitted inhibition curve with a large enough effect; inconclusive = small, poorly fitted or top-dose-only effect; inactive = no such curve, though single readings can be large or run the other way. Potency is read from the fitted curve at half-maximal effect.
SMILES,L3MBTL1 block,JMJD2A Tudor,BAZ2B block,HP1b binding inh,G9a inh
CCC(=O)OC1(C)C(=O)C=C2C=C(c3ccsc3)OC=C2C1=O (configuration not stated),·,28µM*,50µM*,?,?
CCOC(=O)C1CCN(CC(=O)N2C(C)CCCC2C)CC1 (configuration not stated),-6%,5µM*,50µM*,45µM*,8.9µM*
CC(=NNC(=S)N1CCCCCC1)c1cccc2cccnc12,·,20µM*,·,50µM*,·
CCc1ccc(Nc2nc3ccccc3c(=O)s2)cc1,1%,-1%,-2%,39%,-5%[59 µM]
O=C(O)c1c2c(nc3ccc(S(=O)(=O)N4CCC(C(=O)N5CCCCC5)CC4)cc13)CCCC2,·,-17%,?,18%,50µM*
O=C(NCc1ccc2c(c1)CCN2C(=O)c1ccc(F)cc1)c1ccc(Br)o1,·,-30%,-23%,18%,-26%[59 µM]
CCCOc1ccc(N2C(=O)CC(N(CCc3ccc(OC)cc3)C(=O)c3cccc(F)c3)C2=O)cc1 (configuration not stated),-1%,-29%,4%,12%,45µM*
Nc1nc(-c2ccco2)cs1,3%,-7%,-5%,11%,45µM*
CC(C(=O)Nc1ccccc1)n1nnc2sc3c(c2c1=O)CCCC3 (configuration not stated),·,-31%,-16%,2%,16µM*
O=C(CNCc1ccco1)Nc1cc(S(=O)(=O)N2CCOCC2)ccc1N1CCOCC1,-1%,18µM*,·,?,·
COc1ccccc1Nc1ncccc1[N+](=O)[O-],?,45µM*,32µM*,?,8.9µM*
CN(C)c1ccc(C(=O)OCC(=O)Nc2ccc(S(N)(=O)=O)cc2)cc1,4%,56µM*,·,?,?
CN(CC(=O)Nc1ccc(Cl)cc1)C(=O)CCc1nc2sc3c(c2c(=O)[nH]1)CCCC3,?,-17%,0%,3%,50µM*
O=C(COc1ccc(Cl)cc1)Nc1ccc(C(=O)OCc2cc(=O)n3ccsc3n2)cc1,·,-22%,-5%,-1%,?
Cc1nc2ccccc2n1Cc1ccccc1,1%,-15%,0%,25%,·
CCOC1(OCC)N=C(N)C2(C#N)C(c3ccc(NC(C)=O)cc3)C12C#N (configuration not stated),-7%,?,79µM*,12%,50µM*
CCCC(=O)N(Cc1cc(=O)[nH]c2ccccc12)c1ccc(C)cc1,·,89µM*,-3%,-9%,25µM*
CNC(=O)c1c(NC(=O)c2cc(=O)c3cc(C)c(C)cc3o2)sc2c1CCCC2,·,2%,-8%,11%,2%[59 µM]
CNC(=S)Nc1ccc(N2CCCC2)c(S(=O)(=O)Nc2ccc(OC)cc2)c1,-7%,?,·,-19%,·
O=c1nc2ccccc2c2n1CC(CN1CCN(c3ccccc3)CC1)N2 (configuration not stated),·,·,·,·,34%[59 µM]
O=C(CSc1ncc2c(n1)-c1ccccc1N(Cc1ccc(F)cc1)S2(=O)=O)NCc1ccccc1,·,-11%,?,6%,5%[59 µM]
O=C(CSc1nnc(-c2ccccc2)n1-c1ccc(Cl)cc1)NC1CCS(=O)(=O)C1 (configuration not stated),2%,-11%,-1%,8%,20%[59 µM]
CC(=O)/C(N=Nc1cc(C)ccc1O)=C(\C)O,-5%,-22%,-38%,14%,?
c1coc(Cn2c(SCc3nc4ccccc4[nH]3)nnc2-c2cnccn2)c1,-5%,?,-9%,39%,32µM*
COCCCNc1nc2c(c(=O)n(Cc3ccccc3)c(=O)n2C)n1C,·,-8%,-17%,44%,6%[59 µM]

# Bioassay records from PubChem.
